This is part of a sample that, as a whole, favours compounds with a hit. Of some 83,000 tested, about 20% had one in any assay.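 Single-dose data. Exposure time 48 hours. Values below 10 considered active.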 Unmarked numbers belong to inactive results. The source made the active and inactive calls.

Common to all, as to test: NCI-60 one-dose screen, 48 h (100 = growth as untreated, 0 = no growth, -100 = all killed)
Holding throughout (details): 10 µM unless noted

The test system of test [1] is HCT-15 colon.
The test system of test [2] is HT29 colon.
Test [3] concerns SNB-75 CNS.
Test [4] deals with SNB-19 CNS.
Test [5] concerns U251 CNS.
The subject of test [6] is PC-3 prostate.
Test [7] concerns SK-MEL-5 melanoma.
Test [8] concerns UACC-62 melanoma.
Test [9] concerns LOX IMVI melanoma.
For test [10], the system named is SK-MEL-28 melanoma.

For the compound `COc1ccc(Nc2nnc(-c3c[nH]c4ccccc34)o2)cc1`, the growth in test [1] is 69%; in test [2], 106%; in test [3], 78.8%; in [4], 95.2%; in [5], 97.6%; in test [6], 78.6%. Further, the growth is 90.6% in test [7], 82.2% in [8], 71.6% in test [9] and 107% in test [10].

Consider `C[C@H](NC(=O)c1ccc2c(-c3ccc(C(F)(F)F)cc3)cccc2c1)c1ccccn1`, for which the growth in test [1] was 20.4%; in [2], 26.6%; in test [3], 87.3%; in test [4] it was 42%; in [5] it was 42.3%; in test [6], 34.2%. For the same compound, the growth is 34.7% in test [7], 60.3% in test [8], 43.7% in test [9] and 74.6% in test [10].

`c1ccc(CSc2nnc(-c3ccc4nc(-c5ccccc5)[nH]c4c3)o2)cc1`: the growth in test [1] is 12.7%; in test [2], 42.5%; in [3], -51.4% (active); in test [4], 16.3%; in [5] it was 4.61% (active); in test [6] it was 26.6%. The growth was 29.4% in test [7], 5.19% (active) in test [8], -43.6% (active) in [9] and -4.76% (active) in test [10].

Consider `O=Cc1cncc(-c2ccc3ncnc(N4CCc5cc(F)c(Cl)cc54)c3c2)c1`, for which the growth was 18.7% in test [1]; 56.6% in test [2]; -12.6% (active) in test [3]; 49.5% in test [4]; 48.5% in test [5]; 23.6% in test [6]. In addition, the growth in test [7] is 19.5%; in [8], 13.4%; in test [9], 20.8%; in [10] it was 44.2%.

For `COc1ccc(-c2cc(-c3ccccc3)c(C#N)c(=O)[nH]2)cc1S(N)(=O)=O`, the growth in [1] is 106%; in test [2], 105%; in test [3], 89.4%; in test [4], 92.3%; in test [5] it was 98.5%; in [6] it was 97.2%. Further, the growth was 104% in [7], 110% in test [8], 94.5% in [9] and 107% in test [10].

For the compound `COc1ccc(-c2nc3ccc(-c4nnc(SCC(=O)Nc5ccc(/C(C)=N\O)cc5)o4)cc3[nH]2)cc1`, the growth in [1] is 93.4%; in test [2], 86.3%; in [3], 11.8%; in test [4], 57%; in test [5], 18.6%; in test [6], 44.3%. For the same compound, the growth in test [7] was -75.7% (active); in test [8], 14%; in test [9] it was 33.8%; in test [10], -64.6% (active).

For the compound `COC(=O)c1c(C(=O)OC)c2c3ccccc3c3ccccc3n2c1C(=O)C(C)(C)C`, the growth in test [1] was 46.6%; in [2], 71.9%; in test [3], 83.5%; in test [4], 96.2%; in test [5], 85.3%; in test [6], 35.3%. Further, the growth in [7] is 46.8%; in test [8], 50.1%; in test [9], 81.4%; in test [10], 92.5%.

Take `COc1ccc2oc(=O)c(-c3csc(N/N=C(\C)c4cc(OC)c(OC)c(OC)c4)n3)cc2c1`: the growth was 86.8% in test [1]; 113% in test [2]; 154% in test [3]; 86.6% in test [4]; 92.3% in test [5]; 67.6% in test [6]. Further, the growth was 69.6% in test [7], 93.1% in [8], 86.6% in test [9] and 102% in test [10].

For `O=C(Nc1nc2ccc([N+](=O)[O-])cc2s1)Nc1ccccc1F`, the growth in test [1] is 13.9%; in test [2], 5.55% (active); in test [3], 18.8%; in test [4], 10.2%; in test [5], 6.8% (active); in test [6], 13.9%. Further, the growth is -51.6% (active) in test [7], 22.4% in test [8], 10.5% in test [9] and 22% in [10].

In the case of `C=CCSc1nnc(-c2ccc(-c3nc4ccccc4[nH]3)cc2)o1`, the growth in [1] was 51.3%; in test [2], 69.5%; in [3] it was 74%; in test [4], 79.7%; in test [5], 84%; in [6], 57.5%. For the same compound, the growth in test [7] was 50.6%; in test [8], 73.9%; in [9], 73.9%; in test [10], 85.6%.

Regarding `COc1ccc(CCC2NCCc3c(Br)c4c(c(OC)c32)OCO4)cc1` (stereo not given), the growth is 7.93% (active) in test [1]; 2.11% (active) in test [2]; -4.42% (active) in test [3]; 12.1% in [4]; 7.13% (active) in test [5]; 26.5% in test [6]. The growth is -17% (active) in test [7], -32.5% (active) in test [8], -27.5% (active) in [9] and 1.12% (active) in test [10].

In the case of `Cc1ccc(C(=O)Nc2cc(-c3ccncc3)cc(C(F)(F)F)c2)cc1C#Cc1cnc2cccnn12`, the growth in test [1] was 40.5%; in test [2], 26.9%; in test [3] it was 93.7%; in [4], 92.9%; in test [5], 66.5%; in test [6], 75.1%. Also, the growth in test [7] is 34.4%; in test [8], 14.4%; in test [9], 11.1%; in test [10], 16.2%.

`CC1CCc2c(sc3nc(SCC(=O)c4cccc([N+](=O)[O-])c4)n(-c4ccccc4)c(=O)c23)C1` (stereo not given): the growth was 73.6% in test [1]; 67.9% in [2]; 85.8% in test [3]; 59% in [4]; 17.6% in test [5]; 82.1% in test [6]. The growth in [7] was 82.6%; in test [8], 91.9%; in [9] it was 53.7%; in test [10], 101%.

The values are drawn from PubChem BioAssay (NCI).
